Assay outcomes deposited in PubChem by University of Kansas High Throughput Screening Laboratory.
Pf apPOL block: Pf-apPOL inhibitors, biochemical, fluorescence; Recombinant Pf-apPOL, molecular beacon fluorescence, 1.5 h; Plasmodium falciparum apicoplast DNA polymerase (apPOL); 0.25% of 210,000 active; inhibition, % at 10 µM
mHTT-CaM PPI inh: mutant huntingtin-calmodulin interaction inhibitors – biochemical, AlphaScreen, primary screen | P42858 | AlphaScreen His-mHTT/GST-CaM binding, luminescence | inhibition, % at 15 µM | 3.6% of 190,000 active | AID 1671202, 2021;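 further: 0% = both proteins with DMSO and 100% = one protein alone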
* = called active by the depositor; . = not tested or not shown. Compounds with a hit are over-represented: about 3.5% of the library has one in this group of screens. No stated cut-off is given here; in the data, active means inhibition above about 50%; inactive means the rest.

SMILES	Pf apPOL block	mHTT-CaM PPI inh
CCC(C)c1ccccc1OCC(O)CNC(C)(C)C (stereo not drawn)	-7	-6
CC1=C(C(=O)Nc2ccccc2C)C(c2ccc(Cl)cc2Cl)NC(=O)N1 (stereo not drawn)	3	-20
CSC1=NSC2=NC(=O)/C(=C\c3ccccc3Cl)C(=N)N12	-4	-2
COc1ccc(Cl)cc1NC(=O)NCCc1ccc(N(C)C)cc1	-3	55*
Cc1ccc(S(=O)(=O)N=C2C=CC(=O)c3ccccc32)c(C)c1	4	86*
COc1cc(Cl)c(C)cc1NS(=O)(=O)c1ccc2c(c1)c(=O)n(C)c(=O)n2C	-1	3
c1ccc2[nH]c(CCn3c4c(c5ccccc53)CCCC4)nc2c1	.	66*
CCn1c(C2CCN(S(=O)(=O)c3ccc4c(c3)CCCC4)C2)nc2ccncc21 (stereo not drawn)	11	93*
Cc1cccc(NC(=O)CN2C(=O)C(c3ccccc3)=NC23CCCCC3)c1	-4	-3
COc1ccc(Cl)cc1S(=O)(=O)NCC(c1ccc2c(c1)CCN2C)N(C)C (stereo not drawn)	-10	69*
O=C(O)c1cc2ncc(Br)cn2n1	69*	4
Cc1cccc(C(=O)N=c2sccn2Cc2ccccc2C(=O)N2CCCC2)c1	0	15
CCOc1ccccc1/C=C1/N=C(c2ccc(C)cc2)OC1=O	-1	-4
CCN1CCC2(CC1)N=C(c1ccc(C)c(C)c1)CC(c1cccc(OC)c1O)N2 (stereo not drawn)	-3	13
Cc1ccc([N+](=O)[O-])cc1NC(=O)c1cnccn1	2	3
COc1cc(CN2CCN(c3ccc([N+](=O)[O-])cc3)CC2)cc(I)c1O	-7	42
O=C(c1n[nH]c2ccccc12)N1CCc2nc3cc(-c4ccccc4Cl)[nH]n3c(=O)c2C1	21	89*
COc1ccc(-n2nc(C(=O)N3CCCC3)c3ccccc3c2=O)c(OC)c1	3	-12
Cc1[nH]nc2nc(SCC(=O)NCC3CCCO3)n(-c3ccc(Br)cc3)c(=N)c12 (stereo not drawn)	-6	52*
Oc1ccc2ccccc2c1C(c1cccs1)N1CCCCC1 (stereo not drawn)	6	.
Cn1cnnc1C1CCN(C(=O)c2ccc3ccccc3n2)CC1	1	-13
Cc1cccc(C(=O)N2CCc3cc(-c4ccno4)ccc32)c1	-1	0
CSc1nnc2c(n1)OC(c1cc3c(cc1Br)OCO3)Nc1ccccc1-2 (stereo not drawn)	85*	0
Cc1sc2c(=O)n(C3CC3)cnc2c1C(=O)N1CCN(C2CCCCC2)CC1	2	8
Cc1ccc(-c2ncc(NC(=O)C(C)C)cn2)cc1	0	3
SMILES	Pf apPOL block	mHTT-CaM PPI inh
COc1ccc(CN2CCc3nc(Nc4ccccc4)ncc3C2)c(OC)c1	-2	0
COc1cccc(CNC(=O)c2cc3cn(C4CC4)cc3s2)c1	16	57*
CCOc1ccc(/C=C2\C(=O)NN(c3cccc(Br)c3)C2=O)cc1OCC	-2	5
CCOc1ccccc1CNC(=O)c1cc(NC(C)=O)cc2nc(C)ccc12	5	40
CN(CC1CCCO1)c1nc(-c2ccc([N+](=O)[O-])cc2)cs1 (stereo not drawn)	4	2
Cc1cccc(C(=O)NCC2CCCN(S(=O)(=O)c3cc(C)c(C)cc3C)C2)c1 (stereo not drawn)	-5	-3
O=C(CCN1CCCCC1)Nc1c(-c2ccccc2)c2cc(Br)ccc2[nH]c1=O	-9	99*
O=C(NCCc1nnc2ccc(SCc3ccccn3)nn12)c1ccccc1	-2	-22
CCNC(=O)C1CC(=O)N(CCc2c[nH]c3ccc(Cl)cc23)C1 (stereo not drawn)	-2	5
Cc1ccccc1-c1nc2s/c(=C\c3ccccc3F)c(=O)n2n1	5	1
N#CC1C(c2ccc3ccccc3n2)=CN(CC(=O)c2ccc([N+](=O)[O-])cc2)c2ccccc21 (stereo not drawn)	75*	32
CC(C)CC1C(=O)N(Cc2cn(CCC3OCCCO3)nn2)CCS(=O)(=O)N1Cc1ccc(-c2cccc(N(C)C)c2)cc1 (stereo not drawn)	-2	69*
COc1cccc(C(=O)N=c2sc3cccc(OC)c3n2C)c1	-3	-4
CCn1c(N2CCC(C(=O)N3CCN(c4ccc(F)cc4)CC3)CC2)cc(=O)n(C)c1=O	4	70*
CC1NC2(C(=O)N(C/C=C/c3ccccc3)c3ccccc32)C2C(=O)N(Cc3ccccc3)C(=O)C12 (stereo not drawn)	-12	52*
OC(C#CC1(O)CCCCC1)c1ccco1 (stereo not drawn)	.	-2
CC(C)Cn1cc2c3c(cccc31)CN(C(=O)c1cnccn1)CC2	-2	19
CCCCC(C)C(=O)Nc1nnc2ccccn12 (stereo not drawn)	-1	0
CC(C)C(=O)N1CCN(c2nc3c(s2)CC(C(=O)NCCc2ccncc2)CC3)CC1 (stereo not drawn)	-2	11
OCc1nc2ccccc2n1Cc1ccc(Br)cc1	-1	7
